Bioassay records deposited in PubChem BioAssay by National Center for Advancing Translational Sciences (NCATS).
The list is not random: actives were taken first. Their share in the collection is about 5.9%.
GLP-1R inv ag = inverse agonists of human GLP-1 receptor. P43220. HEK293 GLP-1R CRE-luciferase, luminescence, 24 h; GLP-1R form is constitutively active. Potency, µM (titrated, usually from 38.3 µM), for inactives: at the highest dose activity change, negative = inhibition, usual class: inhibitors. 410,000 compounds, 1.6% hits. AID 624417; further: on the % scale 0 is the no-effect control and ±100 the full control effect; nearly all actives have a fitted effect of over 55% in size
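Cells are plated, allowed 12 hours at 37 deg C, then treated with compounds for 24 hr before luciferase detection reagent is added and luminescence is read after 12 min at room temperature. The HEK293 line carries constitutively active GLP-1R with a cAMP-responsive reporter.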
GLP1R cytotox = cytotoxic in the GLP-1 receptor inverse agonist counter-screen; HEK293 cAMP-luciferase reporter cells, luminescence, 24 h; Potency, µM (series often up to 38.3 µM), for inactives: top-dose activity change, negative = inhibition, usual class: inhibitors; 410,000 compounds, 0.13% hits;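 further: loss of luciferase light is scored as toxicity; on the % scale 0 is the no-effect control and ±100 the full control effect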
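Compound-treated cells are incubated 24 hr at 37 deg C under 5% CO2 after a 12 hour attachment period, then luciferase detection reagent is added and luminescence is measured following 12 min at room temperature; lowered signal indicates toxicity.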
RORgamma inh = blocks mouse ROR gamma transcriptional activity. P51450. Drosophila S2 Gal4-RORgamma UAS-luciferase reporter, 20 h. Potency, µM (series often up to 53.6 µM), for inactives: at the top dose activity change, negative = inhibition, actives largely listed as inhibitors. 310,000 compounds, 5.4% hits. AID 2551; further: on the % scale 0 is the no-effect control and ±100 the full control effect; nearly all actives have a fitted effect of over 60% in size
Target sequence (P51450 whole entry, looked up, the tested form may be a part): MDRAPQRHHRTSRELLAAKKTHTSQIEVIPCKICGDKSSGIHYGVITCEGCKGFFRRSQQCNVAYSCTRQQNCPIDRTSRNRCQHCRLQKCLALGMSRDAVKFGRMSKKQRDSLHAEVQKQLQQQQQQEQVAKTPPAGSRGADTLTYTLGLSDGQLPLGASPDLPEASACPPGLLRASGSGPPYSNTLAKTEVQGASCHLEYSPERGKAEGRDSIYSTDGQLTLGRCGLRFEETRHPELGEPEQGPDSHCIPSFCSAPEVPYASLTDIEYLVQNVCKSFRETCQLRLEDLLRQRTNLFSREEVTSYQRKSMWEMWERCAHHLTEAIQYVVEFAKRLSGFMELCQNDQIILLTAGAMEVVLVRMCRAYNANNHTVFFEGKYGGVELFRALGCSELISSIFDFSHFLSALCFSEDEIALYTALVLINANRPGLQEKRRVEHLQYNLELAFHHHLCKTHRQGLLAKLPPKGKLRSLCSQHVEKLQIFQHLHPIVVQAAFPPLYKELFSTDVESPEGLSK
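Drosophila S2 cells stably expressing Gal4-DBD/mouse RORγ fusion under metallothionein promoter plus UAS-luciferase; compound 1 h, then 700 uM CuSO4 induction for 20 h at ambient temperature; inhibition read as reduced luminescence.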
GLP1R ag = agonists of human GLP-1 receptor; 380,000 compounds, 0.007% hits; HEK293 GLP-1R CRE-luciferase, luminescence, 4-6 h; cells express a hypersensitive GLP-1R form; AID 624172; Potency, µM (top dose mostly 45.6 µM), inactives show at the top dose activation, actives largely listed as activators; further: % of control where 0% means no effect
VP16 counter = counter-screen for ROR gamma inhibitors: Gal4-VP16 reporter. Drosophila S2 Gal4-VP16 UAS-luciferase, luminescence, 20 h. Potency, µM (titrated, usually from 53.6 µM), for inactives: at the highest dose activity, negative = inhibition, usual class: inhibitors. 310,000 compounds, 3.5% hits;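 further: Gal4-VP16 expression switched on by copper sulfate through the metallothionein promoter; on the % scale 0 is the no-effect control and ±100 the full control effect; nearly all actives have a fitted effect of over 50% in size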
Starred values were filed as active, the others as inactive; ? = inconclusive; . = no result shown; [ ] = another dose, or the depositor's remark. The call rests on the fitted dose curve; in most records, active means well fitted curve in the direction sought with a large enough effect; inconclusive means small, poorly fitted or top-dose-only effect, or another doubt; inactive means no such curve, though single readings can be large; an effect the other way counts as inactive or inconclusive. Potency means the concentration at half of the fitted maximal effect.

SMILES	GLP-1R inv ag	GLP1R cytotox	RORgamma inh	GLP1R ag	VP16 counter
O=C(N/N=C/c1cccc2ccccc12)c1ccccc1Cl	-19%	-17%	-33%	13%	3%
O=C1C=CC2(OCCCO2)C(Br)=C1	.	.	-12%[10 µM]	.	-7%[10 µM]
CC(C)CC(=O)NC(=S)Nc1ccc(N2CCN(C(=O)c3cccs3)CC2)cc1	10µM*	0%	7.1µM*	11%	6.3µM*
O=C(Nc1ccccc1)c1nc2ccccc2s1	?	2%	-32%	5%	-26%
CSc1nc2sc3c(c2c(=O)n1CC(C)C)CC(C)(C)OC3	?	5%	12%	1%	0%
O=C1CCN(CCc2ccccc2)CCN1C(CSc1ccc(Br)cc1)Cc1ccccc1 (stereo unspecified)	.	.	?	.	4%
COc1cccc(C(c2ccccc2)N2C3CCC2CN(S(=O)(=O)c2ccc(F)cc2)CC3)c1 (stereo unspecified)	3.5µM*	2%	.	-20%	.
Cc1cc(C)c2[nH]c(O)c(N=NC(=O)c3cc4c(s3)CCCC4)c2c1	.	.	21%	.	6%
Cc1ccc(NNC(=O)c2cc(C(C)(C)C)nn2Cc2ccccc2)cc1	3.2µM*	4%	?	-1%	18µM*
CCCn1c(=S)[nH]c2cc(C(=O)N3CCN(C(=O)OCC)CC3)ccc2c1=O	-3%	-5%	-44%	13%	0%
CCn1c(=O)c(-c2nc3ccccc3[nH]2)c(O)c2ccccc21	17%	3%	0.16µM*	10%	0.63µM*
CC(C)CNC(=O)CC(=O)N/N=C/c1cccs1	1%	-20%	7%	-15%	1%
Cc1ccc2cccc(OCc3ccccc3)c2n1	-29%	14%	14µM*	16%	-1%
CC(C(=O)Nc1ccccc1-c1ccccc1)N(C)Cc1nc2ccccc2c(=O)[nH]1 (stereo unspecified)	?	1%	14µM*	6%	-8%
CCCCCCC1=Cc2cc(OC)c(OC)cc2C(C2(C(=O)OCC)CCCC2=O)O1 (stereo unspecified)	.	.	18%[10 µM]	.	9%[10 µM]
Cc1ccc(NC(=O)c2cc(N3C(=O)C=CC3=O)ccc2N2CCOCC2)cc1Cl	25%	6%	5.6µM*	0%	3.2µM*
Cc1ccc(-c2c(C(=O)N/N=C/c3sccc3C)nnn2-c2nonc2N)cc1	?	-3%	4.5µM*	8%	5.6µM*
O=C(Nc1nc(-c2ccc(F)cc2)cs1)c1cnccn1	22%	-8%	2.2µM*	-3%	?
C=C1CCN([C@@H](Cc2ccccc2)C(=O)NCc2ccc(Cl)c(Cl)c2)S(=O)(=O)c2ccccc21	11µM*	8%	.	3%	.
Cc1ccc(C)c(N2CCN(CCCNC(=O)Cn3cccc3C(=O)c3ccccc3C)CC2)c1	?	10µM*	?	2%	?
S=C(NCc1cccs1)Nc1ccc(Br)cc1Cl	?	?	?	-1%	-19%
COC(=O)N1N=C(c2ccccc2)CC1(O)C(F)(F)F (stereo unspecified)	6%	28%	-2%	-2%	1%
COCCCNC(=S)N/N=C/c1ccc(OC)c(Br)c1	?	?	1µM*	28%	11µM*
CCc1ccc(NC(=O)CSC2=Nc3ccccc3C3=NC(CC(=O)NCc4ccc5c(c4)OCO5)C(=O)N23)cc1 (stereo unspecified)	-14%	-21%	.	.	.
CCCCc1ccc(NC(=S)Nc2ccc(Cl)c(S(=O)(=O)N(C)C)c2)cc1	?	-26%	11µM*	-26%	?
SMILES	GLP-1R inv ag	GLP1R cytotox	RORgamma inh	GLP1R ag	VP16 counter
Cc1cccc(N2CCN(c3nc4ccc(C)cc4n4cnnc34)CC2C)c1 (stereo unspecified)	-23%	3%	.	.	.
COc1ccc2c(=O)c(-c3nc(C)cs3)coc2c1	-15%	16%	1.3µM*	-1%	2.2µM*
COc1ccc(CCn2c(S)nc3ccccc3c2=O)cc1	20%	2%	3.2µM*	3%	?
N#Cc1cccc(NC(=O)N2CC3(CCN(C(=O)c4ccco4)CC3)C2)c1	.	.	0%	.	-12%
COc1ccc(CNCC(=O)Nc2cc(C)nn2-c2nc(C)cc(C)n2)cc1OC	-14%	5%	-12%	8%	-1%
CC1(C)C([N+](=O)[O-])C(c2ccccc2O)NC(c2ccccc2O)C1[N+](=O)[O-] (stereo unspecified)	10µM*	21%	-42%	6%	-7%
CSc1nc2nc3c(cc2c(=O)n1-c1ccc(C)cc1)COC(C)(C)C3	13%	3%	29%	3%	-10%
COc1cc(-c2nc3ccccn3c2/N=C/c2ccccc2)ccc1O	1%	43%	13µM*	-2%	-5%
S=C(NCCc1ccccn1)Nc1ccc(Cl)cc1	23%	-15%	6.3µM*	3%	?
Cc1ccc(CSc2ncnc3onc(C)c23)cc1	22%	1%	-1%	16%	-5%
CC[C@@H]1OC(=O)[C@H](C)[C@H](O[C@@H]2C[C@](C)(OC)[C@H](O)[C@H](C)O2)[C@H](C)[C@H](O[C@@H]2O[C@@H](C)C[C@@H](N(C)C)[C@@H]2O)[C@](C)(O)C[C@H](C)C(=NOCOCCOC)[C@H](C)[C@H](O)[C@]1(C)O	.	.	19%[2.98 µM]	-1%[19.8 µM]	?
CCOC(=O)C1=C(CC)OC(N)=C(C#N)C1c1ccc(OC)c(OC)c1OC (stereo unspecified)	25%	2%	-1%	3%	-9%
CCn1c(-c2cc3ccccc3cc2O)n[nH]c1=S	-16%	-25%	11µM*	4%	?
O=C(CSc1nc2c(oc3ccccc32)c(=O)n1-c1ccccc1)Nc1ccc(F)c(Cl)c1	-14%	-3%	.	.	.
N/C(=N\OC(=O)c1ccc2ccccc2c1)c1ccncc1	25%	27%	-30%	-4%	-21%
CCOc1ccc(-c2c(C(=O)N/N=C/c3ccc(C)o3)nnn2-c2nonc2N)cc1	-6%	-4%	5.6µM*	2%	10µM*
O=C(c1ccc2nc(N3CCCCC3)sc2c1)N1CCN(Cc2ccc3c(c2)OCO3)CC1	10µM*	5%	?	0%	-9%
Cc1ccc(Cl)cc1N1CCN(C(=O)c2cc(S(=O)(=O)N3CCC(C)CC3)cn2C)CC1	-6%	4%	.	-4%	.
O=C(Nc1ccc(-n2ccc(C(F)(F)F)n2)cc1)Nc1cccc(Cl)c1	.	.	?	.	18µM*
CC#CCOC(=O)c1c(C)nc2sc3c(c2c1N)CC[C@@H](O)C3	.	.	7.1µM*	.	?
COc1ccc(C(=O)CC(=O)C(=O)Nc2ccccc2C(F)(F)F)cc1	-25%	-9%	6.3µM*	0%	7.1µM*
CCn1c(-c2cc(-c3ccc(C)c(C)c3)nc3ccccc23)n[nH]c1=S	.	.	10µM*	.	-17%
O=C(CC1S/C(=N/N=C/c2ccco2)NC1=O)Nc1ccccc1 (stereo unspecified)	-19%	-21%	-43%	0%	-16%[10 µM]
C/C=C/C1=CC2=CC(=O)C(C)(OC(=O)c3c(C)cc(O)cc3O)C(=O)C2=CO1 (stereo unspecified)	.	.	0%	.	-1%
Cc1ccc(NC(=S)NCC2CCN(C(C)c3ccccc3)C2)cc1 (stereo unspecified)	?	-6%	?	1%	?
COC(=O)c1nnc(SC)nc1C(=O)OC	.	.	-18%	.	-3%
